According to PubChem BioAssay (NCATS):
A number with no mark means an inactive call. The source made the active and inactive calls. Calls come from the whole dose curve; as a rule, active = well fitted activation curve with a large enough effect; inconclusive = small, poorly fitted or top-dose-only effect; inactive = no such curve, though single readings can be large or run the other way.

Molecular target: Parathyroid hormone/parathyroid hormone-related peptide receptor (Homo sapiens) (UniProt Q03431)
Sequence (Q03431 whole entry, looked up): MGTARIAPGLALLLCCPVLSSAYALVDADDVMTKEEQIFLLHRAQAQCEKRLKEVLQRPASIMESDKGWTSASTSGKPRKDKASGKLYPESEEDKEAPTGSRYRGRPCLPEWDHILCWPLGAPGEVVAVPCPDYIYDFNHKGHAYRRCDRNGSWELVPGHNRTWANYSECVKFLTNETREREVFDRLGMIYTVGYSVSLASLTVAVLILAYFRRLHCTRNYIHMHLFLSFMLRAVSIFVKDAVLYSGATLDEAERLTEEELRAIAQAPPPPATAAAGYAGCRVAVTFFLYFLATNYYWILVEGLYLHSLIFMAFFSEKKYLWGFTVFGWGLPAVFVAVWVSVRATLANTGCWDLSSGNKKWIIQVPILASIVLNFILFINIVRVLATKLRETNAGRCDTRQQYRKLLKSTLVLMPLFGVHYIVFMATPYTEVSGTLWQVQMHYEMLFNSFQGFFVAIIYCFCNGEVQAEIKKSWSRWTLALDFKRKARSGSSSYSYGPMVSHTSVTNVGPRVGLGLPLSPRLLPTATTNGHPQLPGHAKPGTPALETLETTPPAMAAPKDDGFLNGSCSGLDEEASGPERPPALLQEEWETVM
Assay: qHTS for PTHR1 Agonists: Optimization Screen against the NCGC LOPAC library (AID 1347079); note: 0% is about no effect
Settings: HEK293 GP2 PTHR1 GloSensor cAMP luminescence, 1 h; series mostly up to 57.1 µM; activation: at the top concentration
Text: The goal of the proposed studies is to discover new compounds that act as potent agonists on the parathyroid hormone receptor type-1 (PTHR1). The PTHR1 plays critical roles in maintaining blood calcium and phosphate levels, as well as in controlling bone remodeling. PTHR1 agonists could thus be useful for treating diseases such as hypoparathyroidism and osteoporosis. In the former disease, an agonist drug would help maintain normal blood calcium and phosphate levels under conditions of parathyroid hormone deficiency. In the latter disease, an agonist drug would stimulate new bone formation and thus reduce the risk of fracture, under conditions of bone fragility, as occurs in aging. We performed an optimization assay of the quantitative high-throughput screening (qHTS) for the parathyroid hormone receptor type-1 (PTHR1) against the NCGC LOPAC library collection of […] compounds using a unique HEK-293-derived cell line (GP2) that expresses the PTHR1 and a GloSensor cAMP reporter construct. Increase in signal (activation / agonist) is the desired outcome for compounds of interest. NIH Chemical Genomics Center [NCGC] NIH Molecular Libraries Probe Production Centers Network [MLPCN] MLPCN Grant: P01 DK011794 Assay Submitter (PI): Thomas Gardella PhD, Massachusetts General Hospital
Reagents / Controls: M-PTH (1-15) peptide hormone fragments was provided by the assay provider and was used as a control. Column 1 was treated with M-PTH titration (1:2 dilution) beginning with a final concentration of 10uM. Column 2 was treated with M-PTH final concentration of 10uM. Columns 3 and 4 were treated with DMSO only to assess background and noise signal. Assay Steps: Four microLiter of cells suspension was dispensed in a 1536-well assay plate at a final density of 3000 cells/well. The plates were incubated overnight, after which 4uL of 0.5mM of BloTium Luciferin plus 0.5mM IBMX was added. Next, the plate was incubated at 37C for 1hr before 23nL of compound (at various final concentrations from 40uM to 0.32uM) and control were added using a 1536-well array Kalypsys pin-tool. The treated plates were again incubated at 37C for another hour. Luminescence signal was obtained using the PerkinElmer ViewLux plate reader after 15min or room temperature incubation.

Compound | activation [%] | outcome
CC/C(=C(\c1ccccc1)c1ccc(OCCN(C)C)cc1)c1ccccc1 | 44.6 | –
CC1=C(/C=C/C(C)=C/C=C/C(C)=C/C(=O)Nc2ccc(O)cc2)C(C)(C)CCC1 | -35.1 | –
CC(C)(C)c1ccc(C(O)CCCN2CCC(C(O)(c3ccccc3)c3ccccc3)CC2)cc1 (stereo not given) | -22.7 | –
CCN(CC)CCNC(=O)c1ccc(N)cc1 | -8.68 | –
COC(=O)[C@@H]1[C@H]2C[C@H]3c4[nH]c5ccccc5c4CCN3C[C@@H]2CC[C@@H]1O | 15.6 | –
CCCCCN(C)CCC(O)(P(=O)(O)O)P(=O)(O)O | -16.9 | –
CCN1CCC[C@H]1CNC(=O)c1cc(S(N)(=O)=O)ccc1OC | -10.9 | –
Clc1ccc(Cn2c(CN3CCCC3)nc3ccccc32)cc1 | 0 | –
CCN(CC)C(=O)c1ccc(O)c(OC)c1 | -1.92 | –
CN(C)CCC(c1ccccc1)c1ccccn1 (stereo not given) | 37.5 | –
NCCS | -30.9 | –
O=C(NCCN1CCOCC1)c1ccc(Cl)cc1 | -8.2 | –
CC(C)OC(=O)C(C)(C)Oc1ccc(C(=O)c2ccc(Cl)cc2)cc1 | 36.9 | –
O=c1cc(-c2ccc(O)cc2)oc2cc(O)cc(O)c12 | -27 | –
O=c1c(-c2ccc(O)cc2)coc2cc(O)ccc12 | 5.23 | –
CC1(C)CCC2=C(O1)c1ccccc1C(=O)C2=O | -50.9 | –
COc1ccc(Cc2nccc3cc(OC)c(OC)cc23)cc1OC | 10.3 | –
C[N+](C)(C)CCCCCC[N+](C)(C)C | – | inactive

Compound | activation [%] | outcome
CC(=O)O[C@]1(C(C)=O)CC[C@H]2[C@@H]3C=C(Cl)C4=CC(=O)[C@@H]5C[C@@H]5[C@]4(C)[C@H]3CC[C@@]21C | -57.5 | –
O=C1NCC2(CCN(CCc3ccccc3)CC2)O1 | 17.1 | –
CC(=O)CCCCn1c(=O)c2c(ncn2C)n(C)c1=O | -4.71 | –
O=C(O)CCc1nc(-c2ccccc2)c(-c2ccccc2)o1 | 27.6 | –
COc1ccccc1N1CCN(CCCNc2cc(=O)n(C)c(=O)n2C)CC1 | -16.8 | –
NC(N)=Nc1nc(CSCC/C(N)=N/S(N)(=O)=O)cs1 | -0.872 | –
CC(=O)N[C@@H](CS)C(=O)O | 62.5 | –
CC(=O)c1ccc(S(=O)(=O)NC(=O)NC2CCCCC2)cc1 | 20.3 | –
Cc1cccc(C)c1OCC(C)N (stereo not given) | -15.7 | –
CCCCC1C(=O)N(c2ccccc2)N(c2ccccc2)C1=O | -49.8 | –
Clc1ccc(C(c2ccc(Cl)cc2)n2cc[n+](CC(OCc3ccc(Cl)cc3Cl)c3ccc(Cl)cc3Cl)c2)cc1 (stereo not given) | -6.06 | –
COc1cccc(-c2cc(=O)c3ccccc3o2)c1N | 16 | –
CCN(CC)CCOC(=O)c1ccc(N)cc1 | 18.4 | –
CCCNC(=O)NS(=O)(=O)c1ccc(Cl)cc1 | 4.67 | –
CCn1cc(C(=O)O)c(=O)c2ccc(C)nc21 | 20.2 | –
CC(C)NCC(O)COc1cccc2[nH]ccc12 (stereo not given) | 31.1 | –
O=C1NC(=O)C(c2ccccc2)(c2ccccc2)N1 | – | inactive
